This note sets out measurements from PubChem BioAssay (NCI).

Some test systems named below: NCI-H23 lung; NCI-H226 lung; NCI-H322M lung; HOP-62 NSCLC; NCI-H460 lung; HOP-92 NSCLC; NCI-H522 lung; A549/ATCC NSCLC; 786-0 renal; COLO 205 colon; DU-145 prostate; K-562 leukemia; MALME-3M melanoma; MDA-MB-231 breast; RXF 393 renal; SF-268 CNS; SF-295 CNS; SF-539 CNS; M14 melanoma.
What all share (assay): NCI-60 one-dose screen, 48 h (100 = growth as untreated, 0 = no growth, -100 = all killed)
Conditions in all cases: 10 µM unless noted

This is part of a sample that, as a whole, favours compounds with a hit. Of some 83,000 tested, about 20% had one in any assay.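 Note: values are percent growth. 100 is the growth of untreated cells, values between 100 and 0 indicate rising inhibition; between -100 and 0 indicates cell death.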 Values without a mark were called inactive. The source made the active and inactive calls. The calls were made as follows: active = growth percent below 10; inactive = the rest.

On to `CC/C(=N/NC(N)=O)c1ccccc1`, for which the growth in the assay on NCI-H23 lung was 98.6%; in the assay with NCI-H226 lung it was 97.8%; with NCI-H322M lung it was 102%; in the assay with HOP-62 NSCLC it was 107%; in the assay with NCI-H460 lung it was 108%; in the assay with HOP-92 NSCLC it was 103%. Besides, the growth in the assay with NCI-H522 lung was 99.5%; in the assay on A549/ATCC NSCLC, 96.4%; in the assay with 786-0 renal, 98.5%; in the assay on COLO 205 colon it was 119%; in the assay on DU-145 prostate, 108%; in the assay with K-562 leukemia it was 101%. Further, the growth with MALME-3M melanoma is 105%; with MDA-MB-231 breast, 102%; in the assay on RXF 393 renal, 108%; in the assay with SF-268 CNS, 107%; with SF-295 CNS it was 89.8%; in the assay on SF-539 CNS, 95.1%. Further, the growth with M14 melanoma was 106%.

Regarding `COc1cccc(-c2nn(-c3ccccc3)cc2-c2ccnc(NCCNS(=O)(=O)c3ccccc3)c2)c1`, the growth with NCI-H23 lung was 39.5%; in the assay on NCI-H226 lung, 41.2%; in the assay with NCI-H322M lung, 62.8%; in the assay with HOP-62 NSCLC it was 58.6%; with NCI-H460 lung it was 28.6%; in the assay with HOP-92 NSCLC, 19.4%. Further, the growth in the assay with NCI-H522 lung was 9.95% (active); with A549/ATCC NSCLC, 34.4%; in the assay with 786-0 renal, 42.7%; in the assay with COLO 205 colon, 10.6%; with DU-145 prostate it was 57.5%; in the assay with K-562 leukemia, 6.57% (active). In addition, the growth with MALME-3M melanoma is 69.1%; in the assay with MDA-MB-231 breast, 18.4%; in the assay with RXF 393 renal, 63.7%; in the assay with SF-268 CNS it was 50%; in the assay on SF-295 CNS, 20.6%; in the assay with SF-539 CNS, 57.1%. For the same compound, the growth with M14 melanoma was 29.8%.

On to `Cn1c(=O)c2c(nc(Br)n2CC(=O)Nc2ccc(F)cc2)n(C)c1=O`, for which the growth is 95.8% in the assay on NCI-H23 lung; 103% in the assay on NCI-H226 lung; 111% in the assay with NCI-H322M lung; 96.9% in the assay on HOP-62 NSCLC; 109% in the assay with NCI-H460 lung; 87.6% in the assay on HOP-92 NSCLC. The growth was 81.3% in the assay on NCI-H522 lung; 92.5% in the assay with A549/ATCC NSCLC; 95.3% with 786-0 renal; 104% in the assay with COLO 205 colon; 109% in the assay with DU-145 prostate; 104% with K-562 leukemia. Moreover, the growth in the assay with MALME-3M melanoma was 103%; with MDA-MB-231 breast, 90.1%; with RXF 393 renal, 108%; in the assay with SF-268 CNS it was 108%; with SF-295 CNS it was 108%; in the assay with SF-539 CNS it was 100%. Besides, the growth with M14 melanoma is 99.7%.

`COc1ccc(O)c(-c2cc(-c3ccc(Cl)cc3)c(C#N)c(=O)[nH]2)c1`: the growth was 69.6% in the assay on NCI-H23 lung; 89.1% with NCI-H226 lung; 101% with NCI-H322M lung; 64% in the assay on HOP-62 NSCLC; 69.3% in the assay on NCI-H460 lung; 36% in the assay on HOP-92 NSCLC. Moreover, the growth was 36.8% with NCI-H522 lung; 86.7% in the assay with A549/ATCC NSCLC; 68.3% with 786-0 renal; 95.2% in the assay on COLO 205 colon; 102% in the assay with DU-145 prostate; 23.5% in the assay with K-562 leukemia. For the same compound, the growth was 105% in the assay on MALME-3M melanoma; 61.2% in the assay with MDA-MB-231 breast; 84.5% in the assay on RXF 393 renal; 85.2% in the assay with SF-268 CNS; 61.5% with SF-295 CNS; 52.4% in the assay on SF-539 CNS. Moreover, the growth in the assay on M14 melanoma was 49.9%.

Regarding `O=S(=O)(NCCCNc1cc(-c2cn(-c3ccccc3)nc2-c2cccc(O)c2)ccn1)c1ccc(F)cc1`, the growth in the assay on NCI-H23 lung was 44.4%; with NCI-H226 lung it was 54.1%; with NCI-H322M lung, 51.2%; with HOP-62 NSCLC, 53.8%; with NCI-H460 lung it was 24.9%; with HOP-92 NSCLC, 57.7%. Further, the growth in the assay on NCI-H522 lung was 37.6%; with A549/ATCC NSCLC, 38.8%; with 786-0 renal it was -4.8% (active); in the assay with COLO 205 colon, -66.1% (active); in the assay on DU-145 prostate, 59.5%; with K-562 leukemia it was 3% (active). Moreover, the growth in the assay on MALME-3M melanoma was 35.9%; in the assay with MDA-MB-231 breast, -0.971% (active); with RXF 393 renal, 39.7%; with SF-268 CNS, 44.5%; with SF-295 CNS, 5.71% (active); with SF-539 CNS it was 38.8%. In addition, the growth in the assay with M14 melanoma was 26.6%.

As to `COc1ccc(-c2cc(-c3c(C)oc4cc5occc5c(OC)c4c3=O)nc(N)c2C#N)cc1OC`, the growth in the assay with NCI-H23 lung was 73.4%; with NCI-H226 lung, 66.2%; in the assay on NCI-H322M lung it was 81.2%; in the assay on HOP-62 NSCLC, 50.3%; in the assay with NCI-H460 lung, 32.4%; in the assay on HOP-92 NSCLC it was 10.6%. For the same compound, the growth was 47.1% in the assay with NCI-H522 lung; 57.2% in the assay with A549/ATCC NSCLC; 83.1% with 786-0 renal; 68.1% in the assay with COLO 205 colon; 81.9% in the assay with DU-145 prostate; 32% in the assay on K-562 leukemia. Also, the growth with MALME-3M melanoma was 86.4%; in the assay on MDA-MB-231 breast, 64.4%; in the assay with RXF 393 renal, 61.6%; in the assay on SF-268 CNS it was 65.1%; with SF-295 CNS, 52.1%; in the assay on SF-539 CNS, 64.2%. Moreover, in the assay with M14 melanoma, the growth is 72.2%.

As to `N#Cc1cnc2cc(OC[C@@H](O)CO)c(NC(=O)CC3CSSC3)cc2c1Nc1ccc(OCc2cccc(F)c2)c(Cl)c1`, the growth is -72.4% (active) in the assay on NCI-H23 lung; -65.3% (active) in the assay on NCI-H226 lung; -84.2% (active) in the assay on NCI-H322M lung; -57.1% (active) with HOP-62 NSCLC; -66.9% (active) with NCI-H460 lung; 9.97% (active) in the assay with HOP-92 NSCLC. Moreover, the growth in the assay with NCI-H522 lung is -72.6% (active); in the assay with A549/ATCC NSCLC, -61.8% (active); with 786-0 renal, -31.4% (active); in the assay on COLO 205 colon, -70.5% (active); in the assay on DU-145 prostate, -85.1% (active); in the assay on K-562 leukemia it was -37.4% (active). For the same compound, the growth in the assay with MALME-3M melanoma is -67.6% (active); in the assay on MDA-MB-231 breast, -60.5% (active); with RXF 393 renal, -72.9% (active); in the assay with SF-268 CNS, -57% (active); in the assay with SF-295 CNS it was -80.5% (active); in the assay on SF-539 CNS, -79.7% (active). Also, the growth in the assay on M14 melanoma is -78.7% (active).

Consider `COC(=O)[C@]12CC[C@@H](C)[C@H](C)[C@@H]1C1=CC[C@@H]3[C@@](C)(CC#N)C4=C(C[C@@]3(C)[C@]1(C)CC2)OC[C@]4(C)C=O`, for which the growth with NCI-H23 lung was -10.1% (active); with NCI-H226 lung, -37% (active); with NCI-H322M lung, 10.4%; in the assay with HOP-62 NSCLC, -23.6% (active); in the assay on NCI-H460 lung, -57.1% (active); with HOP-92 NSCLC, 2.68% (active). For the same compound, the growth with NCI-H522 lung is -6.43% (active); with A549/ATCC NSCLC, -73.6% (active); with 786-0 renal it was -19.3% (active); in the assay on COLO 205 colon it was -94% (active); in the assay on DU-145 prostate, 5.07% (active); with K-562 leukemia, 5.97% (active). In addition, the growth in the assay on MALME-3M melanoma is -16.9% (active); in the assay on MDA-MB-231 breast it was -8.99% (active); in the assay with RXF 393 renal it was -85.1% (active); in the assay on SF-268 CNS, 3.69% (active); in the assay on SF-295 CNS, -30.6% (active); in the assay on SF-539 CNS, -38.4% (active). The growth in the assay with M14 melanoma is -1.53% (active).
